Molecules are shown by their SMILES. Unmarked numbers belong to inactive results. Inconclusive results are not listed. Activity calls are given as the source filed them. Unless noted, the call rests on the fitted dose curve.

Experiment [1] can be described thus: qHTS assay to identify small molecule agonists of the estrogen receptor beta (ER-beta) signaling pathway - cell viability counter screen (AID 1259380; active means well fitted curve in the direction sought with a large enough effect in the repeat runs; an effect the other way counts as inactive or inconclusive; further: nearly all actives have a fitted effect of over 30% in size; further: potency means the concentration at half of the fitted maximal effect). An outline of the steps: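 Cells used were ER-beta-UAS-bla HEK293T in medium with 2% charcoal-stripped FBS. They were treated for 16 hr at 37C. Viability came from CellTiter-Glo luminescence.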
(qHTS replaces the single test concentration by a dilution series.)

For experiment [2], the target named is Androgen receptor (Homo sapiens) (UniProt P10275). Briefly: qHTS assay to identify small molecule agonists of the androgen receptor (AR) signaling pathway in the presence of an antagonist (AID 1259381). Further: nearly all actives have a fitted effect of over 15% in size. An outline of the steps:
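Using human MDA-kb2 cells with an MMTV promoter–luciferase construct (AR and GR response elements), agonist activity is scored under 3.0uM nilutamide (final) co-treatment; 16hr incubation, 37C, luminescence readout via ONE-Glo.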

Experiment [3] can be described thus: qHTS assay to identify small molecule antagonists of the estrogen receptor beta (ER-beta) signaling pathway - cell viability counter screen (AID 1259382; active means well fitted curve in the direction sought with a large enough effect in the repeat runs; an effect the other way counts as inactive or inconclusive; further: nearly all actives have a fitted effect of over 55% in size; further: potency means the concentration at half of the fitted maximal effect; on activity change, negative = cytotoxicity: series mostly up to about 92 µM). An outline of the steps: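 Agonist-stimulated (1nM E2) ER-beta-UAS-bla HEK293T cells are incubated with library compounds for 16 hr at 37C. Cell viability is then assessed in the reporter-assay wells by adding CellTiter-Glo and reading luminescence after 30 min.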

In experiment [4] the target is Estrogen receptor (Homo sapiens) (UniProt P03372). Briefly: qHTS assay to identify small molecule agonists of the estrogen receptor alpha (ER-alpha) signaling pathway in the presence of an antagonist (AID 1259383). Further: top concentration of the series differs between compounds; nearly all actives have a fitted effect of over 15% in size. In a few lines:
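Using VM7Luc4E2 cells seeded 24hr before treatment, antagonist ICI-182,780 (10.0nM final) was added, followed by compounds at 15 concentrations. Plates incubated 22hr; ONE-Glo luminescence quantified reporter activity.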

Experiment [5] is described as follows: qHTS assay to identify small molecule agonists or antagonists of the thyroid stimulating hormone receptor (TSHR) signaling pathway - wild type cell line counter screen (AID 1259384). An outline of the steps: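 Counter screen in untransfected Hek293: compounds (15-point titration, triplicate) plus phosphodiesterase inhibitor Ro20-1724 added after 18 h plating; 30 min RT. Intracellular cAMP via competitive d2/cryptate immunoassay, 1 h incubation.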

For experiment [6], the target named is Thyrotropin receptor (Homo sapiens) (UniProt P16473). As to the kind of experiment: qHTS assay to identify small molecule antagonists of the thyroid stimulating hormone receptor (TSHR) signaling pathway (AID 1259385). Further: nearly all actives have a fitted effect of over 20% in size. Further: potency means the concentration at half of the fitted maximal effect. An outline of the steps: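 Antagonist mode: compound-treated TSHR-expressing HEK293 cells were stimulated with 1.5 ng/mL TSH (final) in presence of Ro20-1724 for 30 min at RT. HTRF cAMP detection after 1 h; each compound tested at 15 concentrations, triplicate.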
Chain of Thyrotropin receptor (Homo sapiens) (P16473 whole entry, looked up): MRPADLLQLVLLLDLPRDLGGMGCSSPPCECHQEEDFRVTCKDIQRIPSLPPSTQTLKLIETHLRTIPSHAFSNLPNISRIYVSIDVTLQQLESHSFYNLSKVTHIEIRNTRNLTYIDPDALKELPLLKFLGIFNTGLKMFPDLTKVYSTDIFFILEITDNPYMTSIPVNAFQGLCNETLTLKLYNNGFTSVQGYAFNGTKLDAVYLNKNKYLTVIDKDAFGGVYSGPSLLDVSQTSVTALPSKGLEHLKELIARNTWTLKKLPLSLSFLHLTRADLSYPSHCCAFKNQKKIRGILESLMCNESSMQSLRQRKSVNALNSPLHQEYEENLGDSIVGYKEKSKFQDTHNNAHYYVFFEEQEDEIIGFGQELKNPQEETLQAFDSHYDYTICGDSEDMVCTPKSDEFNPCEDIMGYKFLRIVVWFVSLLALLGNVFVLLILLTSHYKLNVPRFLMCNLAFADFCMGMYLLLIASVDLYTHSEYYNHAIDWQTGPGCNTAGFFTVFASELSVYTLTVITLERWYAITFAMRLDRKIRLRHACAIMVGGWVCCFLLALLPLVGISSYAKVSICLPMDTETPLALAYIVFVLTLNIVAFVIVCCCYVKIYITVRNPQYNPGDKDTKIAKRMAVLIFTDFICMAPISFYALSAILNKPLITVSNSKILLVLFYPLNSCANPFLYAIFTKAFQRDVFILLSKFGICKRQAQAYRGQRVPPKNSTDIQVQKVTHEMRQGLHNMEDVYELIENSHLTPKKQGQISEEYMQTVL

Experiment [7] addresses Progesterone receptor (Homo sapiens) (UniProt P06401). Briefly: qHTS assay to identify small molecule agonists of the progesterone receptor (PR) signaling pathway (AID 1346784). Further: nearly all actives have a fitted effect of over 30% in size. An outline of the steps:
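Reporter assay, GripTite PR-UAS-bla HEK 293T cells: 16 hr exposure to DMSO-dissolved compounds at 37C, 5% CO2, in steroid-depleted (2% charcoal-stripped FBS) medium; beta-lactamase measured by FRET fluorescence.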

The target is the same in experiment [8]. Briefly: qHTS assay to identify small molecule antagonists of the progesterone receptor (PR) signaling pathway (AID 1346795; active means well fitted inhibition curve with a large enough effect in the signal ratio in the repeat runs, not every such curve was filed as active; the % refers to the signal ratio; further: potency means the concentration at half of the fitted maximal effect). In a few lines:
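Stimulus R5020 at 1 nM final; cells HEK293T PR-UAS-bla; medium with 2% charcoal-stripped FBS; compound exposure 16 hr at 37C, 5% CO2; detection by FRET beta-lactamase substrate, 2 hr, room temperature.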

Experiment [9] in a line: qHTS assay to identify small molecule agonists of the estrogen receptor alpha (ER-alpha) signaling pathway in the presence of an antagonist - cell viability counter screen (AID 1259386; active means well fitted curve in the direction sought with a large enough effect in the repeat runs; an effect the other way counts as inactive or inconclusive;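 further: cells exposed to compounds for 22 h at 37 °C before the viability read; nearly all actives have a fitted effect of over 30% in size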; further: potency means the concentration at half of the fitted maximal effect; on activity change, negative = cytotoxicity: series mostly up to about 92 µM). An outline of the steps:
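ICI-182,780 at 10.0nM final accompanies the compound titration (15 concentrations, 22hr, 37C) on VM7Luc4E2 cells. The CellTiter-Fluor fluorescence readout runs in the same wells as the luciferase assay.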

Experiment [10] is described as follows: qHTS assay to identify small molecule agonists of the androgen receptor (AR) signaling pathway in the presence of an antagonist - cell viability counter screen (AID 1259379; active means well fitted curve in the direction sought with a large enough effect in the repeat runs; an effect the other way counts as inactive or inconclusive;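 further: MDA-kb2 human breast cancer cells carrying an MMTV luciferase reporter; series mostly up to about 92 µM; nearly all actives have a fitted effect of over 25% in size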). In a few lines: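 A CellTiter-Fluor read-out measured viability of MDA-kb2 reporter cells (MMTV promoter with AR and GR response elements). Treatment: nilutamide 3.0uM final with compounds at 15 concentrations, 16 hr, 37C, 0% CO2.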
On the % scale 0 is the no-effect control and ±100 the full control effect.

Chain of Progesterone receptor (Homo sapiens) (P06401 whole entry, looked up): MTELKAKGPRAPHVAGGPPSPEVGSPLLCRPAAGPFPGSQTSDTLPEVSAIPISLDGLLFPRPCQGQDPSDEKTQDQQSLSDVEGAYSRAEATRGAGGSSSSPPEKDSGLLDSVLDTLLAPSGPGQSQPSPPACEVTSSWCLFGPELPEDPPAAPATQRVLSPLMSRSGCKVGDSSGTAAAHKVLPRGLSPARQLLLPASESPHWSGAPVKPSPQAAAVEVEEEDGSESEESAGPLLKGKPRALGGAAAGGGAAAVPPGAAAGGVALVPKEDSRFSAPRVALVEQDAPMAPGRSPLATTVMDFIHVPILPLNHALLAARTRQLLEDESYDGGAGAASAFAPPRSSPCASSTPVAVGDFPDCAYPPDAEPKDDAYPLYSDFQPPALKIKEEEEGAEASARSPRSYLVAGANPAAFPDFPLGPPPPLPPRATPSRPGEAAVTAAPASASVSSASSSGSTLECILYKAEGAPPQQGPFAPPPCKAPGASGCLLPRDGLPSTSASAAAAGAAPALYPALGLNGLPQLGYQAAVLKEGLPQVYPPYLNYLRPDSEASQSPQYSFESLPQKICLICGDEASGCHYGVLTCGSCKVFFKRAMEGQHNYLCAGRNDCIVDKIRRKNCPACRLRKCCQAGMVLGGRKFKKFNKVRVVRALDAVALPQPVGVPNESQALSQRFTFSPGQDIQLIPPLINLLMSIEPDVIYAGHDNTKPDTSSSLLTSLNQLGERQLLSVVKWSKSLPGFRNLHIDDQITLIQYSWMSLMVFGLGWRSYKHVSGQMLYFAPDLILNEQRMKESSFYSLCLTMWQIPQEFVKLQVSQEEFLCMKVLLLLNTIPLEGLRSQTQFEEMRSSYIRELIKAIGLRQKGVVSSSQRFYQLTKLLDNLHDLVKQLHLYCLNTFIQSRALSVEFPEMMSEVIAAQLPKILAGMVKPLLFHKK
Chain of Androgen receptor (Homo sapiens) (P10275 whole entry, looked up): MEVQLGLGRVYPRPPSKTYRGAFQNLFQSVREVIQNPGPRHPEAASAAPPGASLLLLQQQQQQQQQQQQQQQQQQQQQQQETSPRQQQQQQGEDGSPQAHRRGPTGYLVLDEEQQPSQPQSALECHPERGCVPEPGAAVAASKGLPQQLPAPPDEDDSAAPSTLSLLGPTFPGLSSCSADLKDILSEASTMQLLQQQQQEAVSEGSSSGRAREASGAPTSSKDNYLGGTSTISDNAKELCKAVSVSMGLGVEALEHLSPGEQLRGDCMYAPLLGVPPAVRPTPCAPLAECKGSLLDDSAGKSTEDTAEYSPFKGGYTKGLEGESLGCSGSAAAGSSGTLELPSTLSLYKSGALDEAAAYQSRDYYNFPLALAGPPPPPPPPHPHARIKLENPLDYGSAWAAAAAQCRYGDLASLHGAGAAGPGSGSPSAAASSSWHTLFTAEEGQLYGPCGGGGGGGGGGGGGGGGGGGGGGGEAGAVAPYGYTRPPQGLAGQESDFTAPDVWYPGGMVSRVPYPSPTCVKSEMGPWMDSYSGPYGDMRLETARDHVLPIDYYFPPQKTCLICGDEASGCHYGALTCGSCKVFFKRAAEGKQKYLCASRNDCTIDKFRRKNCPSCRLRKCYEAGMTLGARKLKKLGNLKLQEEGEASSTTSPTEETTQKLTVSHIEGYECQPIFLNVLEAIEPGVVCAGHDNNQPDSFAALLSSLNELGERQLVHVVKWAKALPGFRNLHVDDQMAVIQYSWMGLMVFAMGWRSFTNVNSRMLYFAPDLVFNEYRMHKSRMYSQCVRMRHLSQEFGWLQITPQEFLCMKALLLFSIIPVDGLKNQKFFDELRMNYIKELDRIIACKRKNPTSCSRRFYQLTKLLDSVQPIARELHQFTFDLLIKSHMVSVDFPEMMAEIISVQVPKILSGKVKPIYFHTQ
Chain of Estrogen receptor (Homo sapiens) (P03372 whole entry, looked up): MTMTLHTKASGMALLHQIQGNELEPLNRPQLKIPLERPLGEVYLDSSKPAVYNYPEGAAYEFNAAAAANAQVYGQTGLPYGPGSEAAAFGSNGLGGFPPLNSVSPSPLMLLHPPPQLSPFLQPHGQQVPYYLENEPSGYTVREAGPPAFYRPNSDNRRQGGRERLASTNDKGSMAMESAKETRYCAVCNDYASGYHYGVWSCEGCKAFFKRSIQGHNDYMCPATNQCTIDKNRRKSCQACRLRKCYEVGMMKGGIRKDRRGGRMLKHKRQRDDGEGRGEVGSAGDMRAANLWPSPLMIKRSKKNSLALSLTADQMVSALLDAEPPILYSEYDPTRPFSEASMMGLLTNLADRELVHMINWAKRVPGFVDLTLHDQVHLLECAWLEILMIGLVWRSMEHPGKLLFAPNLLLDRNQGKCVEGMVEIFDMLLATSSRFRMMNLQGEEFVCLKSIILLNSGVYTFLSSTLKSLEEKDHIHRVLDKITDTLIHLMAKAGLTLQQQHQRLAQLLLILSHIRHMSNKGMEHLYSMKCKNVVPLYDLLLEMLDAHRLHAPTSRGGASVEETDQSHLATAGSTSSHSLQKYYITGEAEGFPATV

As to `CCCCNc1ccc(NCCCC)c2c1C(=O)c1ccccc1C2=O`, the values for the activity change, negative = cytotoxicity in [1] and in experiment [3] were 6.16% [at 19 µM] and 15.6% [at 19 µM], respectively. The values for the activation in experiment [2], in experiment [4] and in experiment [7] were -0.623% [at 19 µM], -0.833% [at 19 µM] and 0% [at 19 µM], respectively. In addition, in experiment [5], the cAMP activity change is -7.38% [at 18.9 µM, hits give high values]. Also, the activity change, negative = inhibition in experiment [6] was -5.35% [at 19 µM]; in [8], 12.4% [at 18.9 µM].

As for `O=C(c1ccccc1)c1ccc(Cl)cc1`, the Potency entry in experiment [1], in experiment [3], in experiment [4], in experiment [5], in experiment [6] and in experiment [9] was “inactive” in each case. Besides, the Potency entry in [8] is “inactive”. Besides, the outcome in experiment [7] was inactive.

With `O=C1OC(O)C(C(Cl)Cl)=C1Cl` (stereo not given), the Potency in experiment [1] was 19.9 µM (active). The Potency result in experiment [3], in experiment [4], in experiment [5], in experiment [6] and in experiment [9] was “inactive” throughout.

Regarding `c1ccc2occc2c1`, the Potency result in experiment [10], in experiment [4], in [5], in experiment [6] and in experiment [9] was “inactive” throughout. The call in [7] was inactive.

In the case of `CN(C)CCOc1ccc(/C(=C(/CCCl)c2ccccc2)c2ccccc2)cc1`, the Potency in experiment [1] is 40.5 µM (active); in experiment [3], 45.5 µM (active); in [6], 40.5 µM (active). The Potency entry in experiment [2] and in [5] was “inactive” in each case.

With `C=C1C(CCl)(CCl)C2(Cl)C(Cl)C(Cl)C1(Cl)C2(Cl)Cl` (stereo not given), the Potency in experiment [1] was 48 µM (active). For the same molecule, the Potency result in experiment [2], in experiment [5] and in experiment [6] was “inactive” in each case.

With `CCCCCCCCCC[N+](C)(CCCCCCCCCC)CCC[Si](OC)(OC)OC`, the Potency result in [4], in experiment [5], in [6], in experiment [9] and in experiment [8] was “inactive” in each case. Further, in [7], the call was inactive.

`CCCCC/C=C\C=C\C(=O)OCC`: the Potency in [1] was 50.6 µM (active). Moreover, the Potency result in experiment [4], in experiment [5], in [6], in experiment [9] and in experiment [8] was “inactive” each time. In addition, the call in experiment [7] was inactive.

In the case of `COc1cccc(-c2ccc(/C=C\CN3CCCCCC3)cc2Cl)c1`, the Potency entry in [4], in [5] and in [9] was “inactive” each time. In addition, the molecule was called inactive in experiment [7].

Turning to `Nc1ccc2c(S(=O)(=O)O)cccc2c1S(=O)(=O)O`, the Potency entry in experiment [1], in [3], in [5], in experiment [6], in [9] and in [8] was “inactive” throughout. Further, the molecule was called inactive in experiment [7].

For `O=S(=O)(c1ccc(OCc2ccccc2)cc1)c1ccccc1O`, the Potency result in experiment [4] and in experiment [5] was “inactive” each time. In experiment [8], the Potency is 48.6 µM (active).

Take `O=C(Nc1ccccc1)c1cc(Cl)ccc1O`: the Potency result in experiment [3], in [4], in [5] and in experiment [6] was “inactive” each time. Moreover, the results for the Potency in experiment [9] and in [8] were 15.4 µM (active) and 24.3 µM (active), respectively.

For `c1ccc(C[P+](c2ccccc2)(c2ccccc2)c2ccccc2)cc1`, the Potency result in experiment [3], in experiment [4], in [5] and in [8] was “inactive” each time. Also, in [9], the Potency was 27.3 µM (active). In addition, in experiment [7], the outcome was inactive.

For the molecule `C=CCc1cc(S(=O)(=O)c2ccc(O)c(CC=C)c2)ccc1O`, the Potency entry in experiment [2], in experiment [4], in [5], in experiment [6] and in experiment [9] was “inactive” each time. Further, the molecule was classed as inactive in [7]. The Potency in [8] is 27.3 µM (active).

For `O=C1CCC/C=C\CCCCCCCCCC1`, the Potency result in [3], in experiment [5], in experiment [6] and in experiment [9] was “inactive” throughout. Besides, the call in [7] was inactive. For the same molecule, in experiment [8], the Potency is 48.6 µM (active).

Take `CCSCC`: the Potency result in [1], in [3], in experiment [4] and in experiment [9] was “inactive” each time.

With `CN[C@H]1CC[C@@H](c2ccc(Cl)c(Cl)c2)c2ccc(S(N)(=O)=O)cc21`, the Potency in experiment [1] is 19.3 µM (active); in experiment [3], 21.7 µM (active). Moreover, the Potency result in experiment [4], in experiment [5] and in experiment [9] was “inactive” in each case.

Consider `NCc1cccc(C2CCN(C(=O)c3ccc(C#Cc4ccccc4F)o3)CC2)c1`, for which the Potency result in experiment [2] and in experiment [4] was “inactive” in each case. The Potency in experiment [3] is 61.1 µM (active); in experiment [8], 68.6 µM (active).

As for `Nc1cccnc1N`, the Potency entry in [1], in experiment [3], in experiment [4], in experiment [5] and in [8] was “inactive” in each case. In experiment [7], the molecule was called inactive.

With `[Cl][Dy]([Cl])[Cl]`, the Potency entry in [1], in experiment [3], in experiment [4], in [5] and in experiment [6] was “inactive” throughout. In [7], the molecule was called inactive.

For the molecule `CC(C)=NNC(N)=S`, the Potency entry in [4] and in experiment [9] was “inactive” each time.

For `CC(C)(C)c1ccc(OC2CCCCC2O)cc1` (stereo not given), the Potency entry in experiment [2], in experiment [4], in experiment [5] and in experiment [6] was “inactive” each time. Moreover, the result in experiment [7] was inactive.

Regarding `COc1cc([C@@H]2c3cc4c(cc3[C@@H](O[C@@H]3O[C@@H]5CO[C@@H](C)O[C@H]5[C@H](O)[C@H]3O)[C@H]3COC(=O)[C@H]23)OCO4)cc(OC)c1O`, the Potency entry in experiment [1], in [3], in experiment [5], in experiment [6] and in [9] was “inactive” in each case. Besides, in [7], the call was inactive. Moreover, in experiment [8], the Potency is 24.1 µM (active).

Turning to `CCCCCCCC/C=C\CCCCCCCC(=O)N(CCO)CCO`, the Potency entry in experiment [3], in [4], in experiment [5], in experiment [6] and in experiment [9] was “inactive” each time. Also, the molecule was classed as inactive in experiment [7]. The Potency in [8] was 43.1 µM (active).

Consider `CC(C)(c1ccc(Oc2ccc(N)cc2)cc1)c1ccc(Oc2ccc(N)cc2)cc1`, for which the Potency entry in [2], in experiment [4] and in [5] was “inactive” each time. For the same molecule, the Potency in [9] is 54.5 µM (active); in [8], 27.3 µM (active). In addition, in experiment [7], the molecule was called inactive.

With `Cc1cccc(C)c1C`, the Potency entry in experiment [1], in experiment [3], in [5], in experiment [6], in experiment [9] and in experiment [8] was “inactive” throughout. The result in experiment [7] was inactive.

With `CCN(CC)c1ccc(C=O)c(O)c1`, the Potency result in [3], in experiment [4], in experiment [5], in experiment [6] and in experiment [9] was “inactive” each time. The call in [7] was inactive.

With `Nc1cc([N+](=O)[O-])cc(Cl)c1O`, the Potency entry in experiment [1], in [3], in [4] and in [8] was “inactive” in each case. Moreover, the molecule was called inactive in experiment [7].

Consider `Nc1ccc(N)c([N+](=O)[O-])c1`, for which the Potency in experiment [9] was 30.6 µM (active).

The values are drawn from PubChem BioAssay (Tox21).
